High-throughput results: PubChem, National Center for Advancing Translational Sciences (NCATS)
TDP1 cell noCPT = qHTS for Inhibitors of human tyrosyl-DNA phosphodiesterase 1 (TDP1): qHTS in cells in absence of CPT; DT40 Tdp1-/- hTDP1 cells, no CPT, ATP luminescence, 48 h; Potency, µM (doses to about 46.2 µM), without a hit: top-dose activity change, negative = growth inhibition, usual class: inhibitors; 420,000 compounds, 15% hits; note: potency is the fitted concentration of half-maximal effect; nearly all actives have a fitted effect of over 55% in size
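No-CPT arm: Tdp1-/-;hTDP1 DT40 cells (400/well) plus compounds, incubated ≥48 hr at 37 °C. Readout CellTiter-Glo luminescence.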
TDP1 block = blocks human tyrosyl-DNA phosphodiesterase 1. recombinant TDP1, AlphaScreen DNA substrate cleavage. Q9NUW8. 350,000 compounds, 0.28% hits. Potency, µM (series often up to 130 µM), for the others: at the top dose activity change, negative = inhibition, actives largely listed as inhibitors; note: potency is the fitted concentration of half-maximal effect; nearly all actives have a fitted effect of over 40% in size
Target sequence (Q9NUW8 whole entry, looked up): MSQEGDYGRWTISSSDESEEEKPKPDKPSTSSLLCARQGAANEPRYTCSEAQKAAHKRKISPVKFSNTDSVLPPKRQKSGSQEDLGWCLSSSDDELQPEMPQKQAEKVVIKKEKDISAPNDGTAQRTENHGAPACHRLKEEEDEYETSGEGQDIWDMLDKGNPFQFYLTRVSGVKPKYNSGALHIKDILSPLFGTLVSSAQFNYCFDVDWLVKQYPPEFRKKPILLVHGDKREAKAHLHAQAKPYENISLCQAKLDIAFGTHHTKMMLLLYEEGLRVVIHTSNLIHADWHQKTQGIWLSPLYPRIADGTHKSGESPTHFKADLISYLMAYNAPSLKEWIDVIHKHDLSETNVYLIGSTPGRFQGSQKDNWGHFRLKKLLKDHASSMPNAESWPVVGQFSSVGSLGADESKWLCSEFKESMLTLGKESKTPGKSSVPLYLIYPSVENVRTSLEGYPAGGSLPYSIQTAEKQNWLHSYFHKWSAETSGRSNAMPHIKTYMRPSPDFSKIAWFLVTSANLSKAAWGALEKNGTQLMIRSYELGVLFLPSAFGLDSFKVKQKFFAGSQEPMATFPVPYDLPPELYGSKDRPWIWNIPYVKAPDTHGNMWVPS
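Recombinant human Tdp1 (E. coli-expressed, 1 nM final) preincubated with compounds 15 min at room temperature, then 5'-biotin/3'-phosphotyrosine-FITC DNA substrate (15 nM final) added for 5 min. AlphaScreen beads (10 ug/ml final) added 10 min; cleavage lowers signal.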
ELG1 repair inh = blocks ELG1-dependent DNA repair in HEK293T cells | HEK293T ELG1-luciferase reporter, luminescence, 16 h; DNA damage induced by 5-fluorouridine | Potency, µM (highest dose often 46.1 µM), inactives show top-dose activity change, negative = inhibition, hits mostly inhibitors | 330,000 compounds, 2.3% hits | AID 504467; note: potency is the fitted concentration of half-maximal effect; nearly all actives have a fitted effect of over 55% in size
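5-Fluorouridine DNA damage + compound/DMSO, 2,000 cells/well, 16 h, 37 °C/5% CO2. ONE-Glo, 30 min RT, luminescence. Readout = decrease in reporter signal.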
IL-1B inflam inh = inhibitors of inflammasome signaling (IL-1 beta secretion); THP-1 LPS/ATP IL-1B secretion, AlphaLISA, 16 h; hits give low values; activity change, % at 57.5 µM; 360,000 compounds, 4.7% hits; in the data active = activity change below about -50%; inconclusive = mostly about -30% to -49%
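THP-1 cells pretreated 1 hr with compounds (up to 57.5 uM final), then stimulated with LPS (250 ng/mL final) plus ATP (1.25 mM final); secreted IL-1B measured by AlphaLISA after 16 hr, decreased signal indicating inhibition.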
Giardia killer = kills Giardia lamblia; 340,000 compounds, 0.15% hits; Giardia lamblia trophozoite viability; activity change, % at 7.66 µM, hits read low; in the data active = activity change below about -80%; inconclusive = between about -30% and that limit;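 note: parasites exposed to compound for two days anaerobically before the ATP read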
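Anaerobic 48 hrs incubation at 37 deg C of 100 trophozoites/well with test compounds; ATPLite 1-Step luminescence, 15-30 min RT, reports cellular ATP as viability.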
TDP1 cell CPT = growth inhibition of DT40 Tdp1-/-;hTDP1 cells with camptothecin (screen for TDP1 inhibitors). chicken DT40 Tdp1-/-;hTDP1 cells + 20 nM CPT, ATP luminescence, 48 h. Potency, µM (series often up to 46.2 µM), without a hit: top-dose activity change, negative = growth inhibition, most hits filed as inhibitors. 420,000 compounds, 12% hits. AID 686979; note: potency is the fitted concentration of half-maximal effect; nearly all actives have a fitted effect of over 55% in size
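Chicken DT40 Tdp1-/- cells stably complemented with human TDP1 were seeded at 400 cells/well in medium containing 20 nM camptothecin, exposed to pin-transferred compounds, and grown at 37 °C for at least 48 hr. Viability was read as ATP luminescence.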
Numbers without * were called inactive; ? = inconclusive; . = no result given; ! = repeats disagree; [ ] = remark or other dose. This is a sample that favours compounds with a hit; in the whole collection about 19% have one here. Unless noted, calls come from the whole dose curve; as a rule, active = well fitted curve in the direction sought with a large enough effect; inconclusive = small, poorly fitted or top-dose-only effect, or another doubt; inactive = no such curve, though single readings can be large; an effect the other way counts as inactive or inconclusive. % is set by controls: 0 for no effect and ±100 for the full control effect.

SMILES	TDP1 cell noCPT	TDP1 block	ELG1 repair inh	IL-1B inflam inh	Giardia killer	TDP1 cell CPT
CCCNC(=O)c1ccccc1NC(=O)c1ccc2c(c1)NC(=O)C(C)S2 (stereo not given)	6.5µM*	3%	?	-23	2	10µM*
CC1(C(=O)Nc2ccc(F)c(Cl)c2)Cc2c(-c3cccc(C(N)=O)c3)ccnc2O1 (stereo not given)	?	.	.	-10	.	?
CCN(CC)C(=O)c1sc(NC(=O)c2cccc([N+](=O)[O-])c2)c(C#N)c1C	16µM*	-3%	-18%	2	-10	21µM*
Cc1ccc(S(=O)(=O)c2cc3c(=O)n4ccccc4nc3n(CCc3ccccc3)c2=N)cc1	16µM*	.	?	6	-21	?
COc1ccccc1CCNC(=O)c1cc(-c2ccncc2)nc2ccc(Br)cc12	21µM*	-1%	?	-3	2	?
Oc1cc2c(cc1O)[C@@H](c1ccccc1)CNCC2	?	0%	11%	17	-15	?
COc1ccc(CC(=O)N2CCN(c3cccc(Cl)c3)CC2)cc1OC	10µM*	.	-21%	29	6	?
CCOc1ccc2cc(C3CC(c4ccco4)=NN3S(C)(=O)=O)c(Cl)nc2c1 (stereo not given)	?	3%	?	-60*	-2	?
CC1(C(=O)NCc2ccccc2Br)CCN1Cc1ccccc1OC(F)F (stereo not given)	23µM*	.	.	-54*	.	?
Oc1ccc([C@@H]2CNCCc3c2cc(O)c(O)c3Cl)cc1	30µM*	12%[56.1 µM]	.	.	.	?
Cc1cccc(-n2cc(-c3ccccc3)c3c(=O)[nH]cnc32)c1	-25%	5%	-8%	-88*	14	0%
CCOc1ccc(-c2nnn(CC(=O)c3ccc4c(c3)OCCO4)n2)cc1	16µM*	1%	?	4	34	?
COc1cc2cc(CN(Cc3nnnn3Cc3ccco3)C3CCCCC3)c(=O)[nH]c2cc1OC	-23%	.	0%	17	5	-22%
CN(C)CCCN(C(=O)c1ccc(Br)s1)c1nc2ccc(F)cc2s1	?	9%	.	.	.	?
Cc1cc(C(=O)N/N=C/c2cc(Br)cc(Br)c2OC(=O)c2ccccc2)n[nH]1	.	8%	?	.	.	.
CN(c1ccccc1)S(=O)(=O)c1ccc(NC(=S)NC(=O)c2ccccc2)cc1	26µM*	2%	?	11	12	?
O=C(Nc1ncccc1O)c1ccc2c(c1)OCCO2	15µM*	1%	?	12	12	23µM*
COCC(=O)N1CCC2(CC1)CN(C(=O)Nc1ccccc1)C2	-4%	.	.	.	.	15%
CCC(C(=O)NC1CCCC1)n1c(C2CC2)nc2ccccc21 (stereo not given)	-30%	.	.	20	.	-24%
CCOc1ccc(S(=O)(=O)N2CN(c3cccc(C(C)=O)c3)c3nc4ccccc4nc32)cc1	-3%	0%	-17%	15	-12	-2%
Cc1cc(=O)[nH]c(SCC(=O)Nc2c(C)n(C)n(-c3ccccc3)c2=O)c1C#N	-3%	2%	-1%	-21	-3	-18%
O=C1C(c2ccncc2)=C(O)c2ccccc21	18µM*	-3%	?	-11	?	?
O=C(CCC1CCCCC1)NCCN1C2=NC[C@@H](Cc3ccccc3)N2C[C@H]1Cc1ccc(O)cc1	16µM*	1%	-3%	0	4	16µM*
CCOC(=O)C1=C(C)N=C2SCCC(=O)N2[C@@H]1c1cccs1	-23%	1%	-4%	15	-7	11%
COc1cccc(CNc2ccc(N3CCC(C)CC3)cc2)c1OC	16µM*	18%[56.1 µM]	?	-21	2	23µM*
SMILES	TDP1 cell noCPT	TDP1 block	ELG1 repair inh	IL-1B inflam inh	Giardia killer	TDP1 cell CPT
CCCCNc1nc(C)nc2c1nc(-c1ccccc1)n2CCCN(CC)CC	.	0%	.	.	.	.
C[n+]1c(-c2ccccc2)sc([S-])c1-c1ccccc1	9.2µM*	.	.	7	10	23µM*
CCOC(=O)c1c(C)[nH]c(C)c1C(=O)COC(=O)c1ccc([N+](=O)[O-])s1	?	6%[56.1 µM]	?	29	0	?
Cc1ccc(S(=O)(=O)N(CC(=O)NCCSc2ccc(Cl)cc2)c2cccc(Cl)c2)cc1	21µM*	6%	.	.	.	?
Cc1cc(Oc2nc3ccccn3c(=O)c2/C=C(\C#N)C(=O)NC2CCS(=O)(=O)C2)ccc1Cl (stereo not given)	16µM*	6%	-1%	-11	15	-25%
CN(CC(=O)NCc1ccc(F)cc1)Cc1ccc(Br)cc1	?	0%	10%	-72*	10	-29%
Cc1ccc(Nc2nc(N3CCN(C)CC3)nc(N)c2[N+](=O)[O-])cc1C	.	-3%	8.2µM*	.	.	.
N#Cc1ccccc1S(=O)(=O)N1CCN(c2cnccn2)CC1	-15%	3%	-2%	-19	4	-26%
CC(C)(C)c1ccc(C(=O)C=[N+]=[N-])cc1	15µM*	7%	?	8	-13	26µM*
O=C1CCCc2ccccc2N1Cc1ccc(Cl)cc1	?	2%	5%	-4	0	?
c1ccc(CNc2nc(Oc3ccncc3)c3sccc3n2)cc1	-14%	.	.	17	.	-23%
O=C(Nc1ccc(N2CCCC2)cc1)c1cccc(Cl)c1	13µM*	.	?	-19	-10	-24%
O=C(CCl)Nc1ccccc1Sc1ccc(Cl)cc1	?	-6%	?	-100*	-6	21µM*
Nc1nc(SCc2ccccc2[N+](=O)[O-])c2ncn(Cc3ccccc3)c2n1	?	.	.	-21	-5	?
O=C(Nc1ccc(Br)cc1Br)C1CC(=O)N(Cc2ccccc2)C1 (stereo not given)	-26%	0%	4%	-56*	5	-19%
COC(CNC(=O)c1ccc2c(c1)ncn2-c1ccc(C)cc1C)OC	-9%	.	1%	14	6	26%
CCOC(=O)c1cc2c(=O)n3ccccc3nc2n(C(C)C)c1=NC(=O)C(C)(C)Oc1ccc(Cl)cc1	-15%	6%	.	.	.	0%
COc1ccc(C2(O)CCN(CC(=O)Nc3nc(-c4ccccc4)cs3)CC2)cc1	?	8%	23µM*	-98*	4	?
O=C(N/N=C/c1cn(-c2ccccc2)nc1-c1ccc(F)cc1)c1ccc(Br)o1	23µM*	5%	?	-56*	-1	21µM*
COCCNC(=O)c1cc(Sc2nnc(C)s2)nc2ccccc12	.	.	-2%	.	.	.
Fc1ccccc1-c1ccc(-c2nc3ccc(Cl)cn3c2Nc2ccc(Cl)cc2)o1	3.5µM*	7%	.	.	-15	4.5µM*
CCOC(=O)[C@@](C)(N)Cc1ccc(O)c(O)c1	-25%[21.1 µM]	.	.	.	.	?
